Data on 40 compounds can be found in PubChem BioAssay (NCI).

Each structure is given as a SMILES string. Compounds without any hit were thinned out: in the full panel of roughly 83,000, 20% have a hit.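 How to read the values: 0–100, growth inhibition (40 = 60% inhibited); 0, no net growth; -100 to 0, cell death (-40 = 40% of starting cells died; -100 = all dead).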 Activity calls are given as the source filed them.

The test system of this assay is IGROV1 ovarian. In words: NCI-60 one-dose screen, 48 h (100 = growth as untreated, 0 = no growth, -100 = all killed). As to conditions: 10 µM unless noted. As to the method:
Growth inhibition of the IGROV1 human tumor cell line is measured as a screen for anti-cancer activity. Cells are grown in 96 well plates and exposed to the test compound for 48 hours. Compounds are tested at a single concentration, which is 10^-5 M for most compounds. The reported endpoint is percent growth (GI% or GIPRCNT), where numbers from 0 - 100% represent growth inhibition, and numbers from -100% - 0 represent cell death. For example, a value of 40 represents 60% growth inhibition. A value of 0 means no net growth occurred over the course of the experiment. A value of -40 indicates 40% of cells at the beginning of the experiment died by the end of the experiment. A value of -100 means all cells are dead at the end of the experiment.
NCI-60 Human Tumor Cell Lines Screen was performed using the standard one-dose NCI protocol, which is described in more detail at https://dtp.cancer.gov/discovery_development/nci-60/default.htm.
Compounds with GIPRCNT values below 10 were considered active. Activity score was based on GIPRCNT using the following formula: […]
Score is 0 for GIPRCNT values of 100 or above, 50 for GIPRCNT values of 0, and 100 for GIPRCNT values of -100.
For the compound `O=C1c2c(c3c4ccccc4[nH]c3c3ccc4ccccc4c23)C(=O)N1CCN1CCCCC1`, the growth is 52.8% (inactive). As for `CN1CCN(Cc2ccc3c(NNC(=O)c4ccccc4)nc4cc(F)ccc4n23)CC1`, the growth was 21.7% (inactive).

Regarding `COc1ccc(-c2nnc(-c3ccc4c(c3)nc(-c3ccncc3)n4C3CCCCC3)o2)cc1`, the growth was 73.7% (inactive).

As for `Cc1c(-n2nnc(-c3nc4ccccc4s3)c2N)c(=O)n(-c2ccccc2)n1C`, the growth is 90.5% (inactive).

As for `CN1CCN(Cc2ccc(NC(=O)c3cncc(C#Cc4cnc(N)c5ccccc45)c3)cc2C(F)(F)F)CC1`, the growth is -69.8% (active).

With `COc1cc2c(c(OC)c1OC)C(=O)CC(c1cccc(NC(=O)c3ccc(Br)cc3)c1)O2` (stereo not given), the growth was 45.9% (inactive).

For the compound `COc1ccc(/C=C2\COc3ccc(O)c(O)c3C2=O)cc1`, the growth was 1.03% (active). The same measure for `CCc1n(Cc2ccc3ccccc3c2)cc[n+]1Cc1ccc2ccccc2c1`: -21.7% (active); for `CS(=O)(=O)c1cccc(-c2c(-c3cccc(OS(N)(=O)=O)c3)nc3sccn23)c1`: 97.9% (inactive). With `CCCCN1C(=O)/C(=c2\sc3n(c2=O)C2C(NN=3)N(CC)C(=O)N2CC)c2ccccc21` (stereo not given) the figure was 2.64% (active).

Turning to `N#Cc1cccc(-c2c(-c3ccc4ccccc4c3)oc3ccccc3c2=O)c1`, the growth was 36.5% (inactive).

Turning to `Cc1cccc(Cl)c1NC(=O)c1ccc2nc(NC(=O)NCCN(C)C)sc2c1`, the growth is 109% (inactive). As to `O=C(Cn1c(-c2ccc([N+](=O)[O-])cc2)nc2ccccc21)NNC(=O)c1cccnc1`, the growth was 63.3% (inactive). With `O=C1Nc2ccccc2/C1=C\c1nc(-c2ccccc2)n2ccccc12` the figure was 67% (inactive). With `Oc1c(Cl)cc(Cl)c2ccc(Cn3cc(-c4cc(F)cc(F)c4)nn3)nc12` the figure was 85.8% (inactive); with `O=C1N(Cc2ccccc2Cl)c2ccccc2C12NN=C(c1cccc(Cl)c1)S2` (stereo not given), 20.2% (inactive); with `O=S(=O)(NCCCNc1nccc(-c2c(-c3ccc(F)c(O)c3)nc3occn23)n1)c1ccccc1`, 92.1% (inactive).

As to `CS(=O)(=O)Nc1cc(-c2ccc3ncnc(Nc4ccc5c(cnn5Cc5ccccn5)c4)c3c2)cnc1Cl`, the growth was 38.1% (inactive). The same measure for `C/C(=C(/c1ccc(Cl)cc1)c1ccc(OCCN2CCCC2)cc1)c1ccc(Cl)cc1`: 81.1% (inactive). For `CCc1ccc(Oc2cn[nH]c2-c2ccc(OCCc3ccc(F)cc3)cc2O)cc1`, the growth was 97.3% (inactive). Consider `CCOC(=O)c1c(C)c2c(n1C)CSc1cc(C(=O)c3ccccc3)c(=O)[nH]c1-2`, for which the growth is 104% [100 µM] (inactive). The same measure for `CC1(C)CC[C@]2(C(=O)O)CC[C@]3(C)C(=CC[C@@H]4[C@@]5(C)C/C(=C/O)C(=O)C(C)(C)[C@@H]5CC[C@]43C)[C@@H]2C1`: 31.4% (inactive). In the case of `CS(=O)(=O)C1=CN(CCO)C(=O)N2CCCN=C12`, the growth is 102% (inactive).

In the case of `Cn1ccc2c3c(ccc21)CC3=O`, the growth was 112% (inactive). With `Clc1ccc(CNc2c3ccccc3nc3ccccc23)cc1` the figure was 31.7% (inactive); with `O=C(CSc1nnc2n1S(=O)(=O)c1ccccc1N2c1ccccc1)Nc1nc2ccc(F)cc2s1`, 34.7% (inactive). With `C=C1C(=O)O[C@H]2[C@H]1CC/C(COC(=O)NCc1cc[nH]c1)=C\CC[C@@]1(C)O[C@@H]21` the figure was 15.5% (inactive); with `Cc1ccc(-c2nc3nc(-c4ccccc4)nc(N4CCNCC4)c3o2)cc1`, -76.7% (active); with `Oc1c(Cl)cc(Cl)c2ccc(Cn3cc(-c4ccc(C(F)(F)F)cc4)nn3)nc12`, 78.9% (inactive). The same measure for `COc1cc(NC(C)CCCNC(C)C)c2ncccc2c1OC` (stereo not given): 75.9% (inactive). `Nc1ncnc2c1N=C(c1ccc3c(c1)OCO3)CC(c1ccc([N+](=O)[O-])cc1)N2` (stereo not given): the growth is 3.46% (active). The same measure for `CCCC(O)Cn1ncc(C(=O)OCC)c1NC(=O)NCc1ccccc1F` (stereo not given): 92.9% (inactive); for `CCOC(=O)c1cc(-c2ccc([N+](=O)[O-])cc2)n(-c2ccc(C(=O)O)c(O)c2)c1C`: -11.3% (active); for `O=C1Nc2ccccc2[C@]12CC(c1ccccc1)=NN2`: 33.1% (inactive).

With `Cc1ccccc1/C=C1\CN(C(=O)OC(C)(C)C)C/C(=C\c2ccccc2C)C1=O`, the growth is 26% (inactive). As for `O=C(O)/C(=C\c1ccc(Cl)cc1)c1ccc(Cl)cc1`, the growth is 71.2% (inactive).

Consider `CC(C)c1ccc(NC(=O)Nc2ccc(NC(=O)CCCC(=O)NOCc3ccccc3)cc2)cc1`, for which the growth was 91.5% (inactive). The same measure for `O=C(Cn1c(=O)sc2nc3ccccc3nc21)Nc1ncc(Cc2cccc(Cl)c2Cl)s1`: 81.3% (inactive). The same measure for `O=C1/C(=C/c2ccc(Cl)cc2)COc2ccc(O)c(O)c21`: -38% (active); for `CN[C@]12CC3(C=CC(=O)C=C3)O[C@@]1(Cc1ccc(OC)cc1)N(C)C(=O)N2`: -28.4% (active).
